Reference: PubChem BioAssay AID651920 (Broad Institute, 2012)
Potency and affinity values are given separately. Activity calls are given as the source filed them.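 How the source made its calls: active means compounds lowering viability with a fitted half-maximal potency at or below twice the top tested dose; inconclusive means flat fit showing 30 to 70% loss, or poor fit; inactive means the rest.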

Test: cytotoxicity in primary human melanocytes, dose response, cytotoxicity control, cell-based, plate reader, dry powder (AID 651920)
Settings: ATP luminescence, 24 h; series mostly up to 35 µM

SMILES | outcome
CC(C)N1CCN(C2=C(Nc3ccc(F)cc3F)C(=O)c3ccccc3C2=O)CC1 | inactive
NC1=C(NS(=O)(=O)c2ccc(Br)s2)C(=O)c2ccccc2C1=O | inactive
O=C1C(Nc2ccc(Cl)cc2)=C(N2CCCC2)C(=O)c2ccccc21 | inactive
CN1CCN(C2=C(Nc3ccc(F)cc3F)C(=O)c3ccccc3C2=O)CC1 | inactive
NC1=C(NS(=O)(=O)c2ccccc2)C(=O)c2ccccc2C1=O | inactive
O=C1C(Nc2ccc(Br)cc2)=C(N2CCCCC2)C(=O)c2ccccc21 | inactive
CC(C)N1CCN(C2=C(Nc3ccc(F)cc3)C(=O)c3ccccc3C2=O)CC1 | inactive
NC1=C(NS(=O)(=O)c2cccs2)C(=O)c2ccccc2C1=O | inactive
CCN1CCN(C2=C(Nc3ccc(F)cc3F)C(=O)c3ccccc3C2=O)CC1 | inactive
O=C1C(Nc2ccc(F)cc2)=C(N2CCCCC2)C(=O)c2ccccc21 | inactive
O=C1C=C(Nc2ccccc2)C(=O)c2ccccc21 | inactive
O=C1C(Nc2cccc(Cl)c2)=C(N2CCCC2)C(=O)c2ccccc21 | inactive
NC1=C(NS(=O)(=O)c2ccc(Br)cc2)C(=O)c2ccccc2C1=O | inactive
Cc1ccc(NC2=CC(=O)c3ccccc3C2=O)cc1 | inactive
